Bioassay records: PubChem BioAssay, The Scripps Research Institute Molecular Screening Center
PME-1 inh = PME-1 (human) inhibition; Q9Y570; recombinant PME-1, FP-Rh probe fluorescence polarization; inhibition, % at 5.9 µM; actives 0.53% (n = 320,000); AID 2130;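 active = inhibition above the campaign mean of all compounds plus 3 SD, cut at about 26% in these data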;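 also: competitive labeling of PME-1 active site by serine hydrolase directed probe; inhibitors block probe labeling so polarization falls and inhibition rises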
Fam108B counter = counter-screen for RBBP9 inhibitors: inhibitors of mouse Fam108B; recombinant Fam108B, FP-Rh probe fluorescence polarization; inhibition, % at 9.51 µM; actives 0.33% (n = 300,000);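 active = inhibition above the screen mean inhibition plus 3 SD, computed separately per campaign, cut at about 18% in these data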;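 also: inhibitors lower polarization as less probe binds the enzyme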
pPAFAH inh = inhibitors of human plasma PAF acetylhydrolase (pPAFAH); inhibition, % at 3.39 µM; actives 1.5% (n = 330,000); Q13093; recombinant pPAFAH, FP-rhodamine probe fluorescence polarization;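 active = inhibition above the mean inhibition across the screen plus 3 SD, cut at about 25% in these data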;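 also: inhibitors block binding of the rhodamine activity-based probe so polarization drops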
Target sequence (Q13093 whole entry, looked up): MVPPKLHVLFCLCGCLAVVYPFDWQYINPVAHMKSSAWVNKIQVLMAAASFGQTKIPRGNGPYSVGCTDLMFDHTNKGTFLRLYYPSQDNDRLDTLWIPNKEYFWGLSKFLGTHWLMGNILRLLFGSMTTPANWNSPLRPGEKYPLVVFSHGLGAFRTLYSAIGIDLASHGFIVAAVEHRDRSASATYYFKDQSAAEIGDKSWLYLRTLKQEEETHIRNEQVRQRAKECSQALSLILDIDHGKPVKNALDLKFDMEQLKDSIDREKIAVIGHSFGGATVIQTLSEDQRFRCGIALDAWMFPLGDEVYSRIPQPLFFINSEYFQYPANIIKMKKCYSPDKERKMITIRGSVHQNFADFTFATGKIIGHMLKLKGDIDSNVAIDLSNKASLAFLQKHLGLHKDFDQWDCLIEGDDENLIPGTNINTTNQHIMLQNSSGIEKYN
PAD4 FP inh = PAD4 (human) enzyme inhibition; Q9UM07; recombinant PAD4, RCA probe fluorescence polarization; inhibition, % at 6.36 µM; actives 0.41% (n = 330,000); AID 485272;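 active = percent inhibition above a cutoff equal to the mean of all tested compounds plus 3 SD, cut at about 15% in these data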
GSTO1 counter = blocks human GSTO1 in RBBP9 counter-screen | AID 1974 | actives 1.1% (n = 300,000) | inhibition, % at 5.96 µM | recombinant GSTO1, activity-based probe fluorescence polarization | P78417;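 active = inhibition above the campaign mean inhibition plus 3 SD, cut at about 35% in these data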
GSTO1 confirm = GSTO1 (human) inhibition, confirmation; shares compounds with GSTO1 counter; recombinant GSTO1, probe fluorescence polarization; inhibition, % at 5.96 µM; actives 54% (n = 2,400);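 active = inhibition above the primary screen's cutoff, its mean inhibition plus 3 SD, cut at about 35% in these data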;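 also: loss of polarization as inhibitors block binding of rhodamine sulfonate ester activity probe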
GSTO1 recomb ABPP = blocks recombinant human glutathione S-transferase omega 1; shares compounds with GSTO1 counter; recombinant GSTO1, gel ABPP SE-Rh probe fluorescence; inhibition, % at 1 µM; actives 30% (n = 130); AID 463110;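 active = inhibition of the enzyme GSTO1 above about 75%, limit read from the data; inactive = inhibition below that limit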
Numbers stand for hits; . = inactive; / = no result shown. Only some compounds are listed: those with a hit (about 2.3% of all), similar ones and a draw of the others.

SMILES	PME-1 inh	Fam108B counter	pPAFAH inh	PAD4 FP inh	GSTO1 counter	GSTO1 confirm	others
C#CC(=O)N(c1cc(OC)ccc1OC)C(C(=O)NC1CCCC1)c1cccs1 (stereo unspecified)	.	.	.	.	65	68
Cc1ccc(S(=O)(=O)NCCSc2nnnn2-c2ccccc2)cc1	.	.	.	.	.	/
O=C(CN1CCCCCC1)Nc1cc([N+](=O)[O-])ccc1Cl	.	.	.	.	57	.
COC(=O)c1ccc(NS(=O)(=O)c2ccc(SC)cc2)cc1	.	.	.	.	.	/
O=C1Nc2cc(C(F)(F)F)ccc2N2CCCCC12 (stereo unspecified)	.	.	.	.	.	/
COc1cccc(OCCn2cc(C(C)=O)c3ccccc32)c1	.	.	.	.	.	/
CC(NC(=O)c1cccs1)c1ccccc1 (stereo unspecified)	.	.	.	.	63.3	.
CCCCOc1ccc(S(=O)(=O)Nc2ccc(NC(C)=O)cc2)cc1	.	.	.	.	.	/
Cc1ccc(C)c(S(=O)(=O)/N=C2\C=C(NS(=O)(=O)c3ccccc3)C(=O)c3ccccc32)c1	.	.	.	.	82.3	48.3
COc1ccc(/C=N/NC(=O)C(=O)N2CCCCCC2)cc1O	.	.	.	.	.	/
O=[N+]([O-])c1ccc(O)c(C=Nc2cccc3ccccc23)c1	.	.	.	.	52	.
CC(C)NC1=C(Cl)C(=O)c2ccccc2C1=O	.	.	.	.	65	.
CCC1CCCCN1C(=O)C(=O)c1cn(CC(=O)N(CC)CC)c2ccccc12 (stereo unspecified)	.	.	.	.	39.7	.
CCCn1c(NC(=O)c2ccc([N+](=O)[O-])o2)nc2ccccc21	.	.	.	.	.	/
O=C(Cn1c(NCCCO)nc2ccccc21)c1ccc(F)cc1	.	.	.	.	.	/
CCN(CC)c1ccc2c(O)cc(=O)oc2c1	.	.	.	.	53.6	.
COc1cc(/C=N/N=C2\CC3CCC2(C)C3(C)C)ccc1O (stereo unspecified)	.	.	.	.	.	/
COC(=O)Cc1c(C)[nH]n(-c2cc(Cl)cc(Cl)c2)c1=O	.	.	.	.	47	.
O=C(O)c1ccccc1Nc1ccc([N+](=O)[O-])c2nonc12	.	.	.	.	.	/
Cc1cc(NC(=O)Cn2nc(C)c([N+](=O)[O-])c2C)no1	.	.	.	.	.	/
Cc1nnc2c(SC(C)C)nc3ccccc3n12	.	.	.	.	41.6	.
COC(=O)C1=NNC2(c3ccc(Cl)cc3)C(=O)N(c3ccccc3)C(=O)C12 (stereo unspecified)	.	.	.	.	.	/
COc1ccc(C(OCC2CO2)c2ccc(OC)cc2)cc1 (stereo unspecified)	.	.	.	.	82.1	91.8	GSTO1 recomb ABPP=.
Cc1cc(OCC(=O)Nc2ccc(N3CCN(C)CC3)cc2)ccc1Cl	.	.	.	.	.	/
COc1cc(Sc2ccc(C)cc2)c(OC)cc1N	.	.	.	.	47	.
SMILES	PME-1 inh	Fam108B counter	pPAFAH inh	PAD4 FP inh	GSTO1 counter	GSTO1 confirm	others
CCC(C)NC(=O)c1ccc(Cl)c(S(=O)(=O)Nc2ccccc2N2CCOCC2)c1 (stereo unspecified)	.	/	.	.	/	/
Nc1nnc(SCC(=O)NNC(=O)c2ccccc2F)s1	/	/	.	.	/	/
O=C(O)c1ccc(NC2=C(Cl)C(=O)c3ccccc3C2=O)cc1	.	.	.	.	79	49
O=C(O)C1=CC[C@@H](c2ccc(Cl)cc2)N(S(=O)(=O)c2ccc(Cl)cc2)[C@H]1c1ccccc1	.	.	.	.	.	/
O=C1CC(C(=O)N2CCc3ccccc32)CN1c1ccccc1 (stereo unspecified)	.	.	.	.	.	/
CCOC(=O)N1CCN(C(=O)CN(C)S(=O)(=O)c2ccc(OCC)cc2)CC1	.	.	.	.	.	/
CCOc1ccc(C(=O)N/N=C(/C)C2C(=O)c3ccccc3C2=O)cc1	.	.	.	.	.	/
CC(C)OP(=O)(OC(C)C)C1(NS(=O)(=O)c2ccc(Cl)cc2)C=C(Cl)C(=O)C(Cl)=C1	.	.	.	.	62	44
CCc1ccc(NC(=O)Cn2c3[n+](c4c(F)c(F)ccc42)CCCCC3)cc1	.	.	.	.	77	89
C/C(=N\Nc1cccc2cccnc12)c1ccc[nH]1	.	.	.	.	47	.
Cc1ccc2nc(/C(C#N)=C/c3ccccc3C(=O)O)[nH]c2c1	.	.	.	.	.	/
Cc1ccc(NC(=O)COC(=O)CCc2ccc(S(=O)(=O)N3CCOCC3)cc2)cc1C	.	.	.	.	.	/
COc1ccc(C2(C)NC(=O)N(CC(=O)NCCC3=CCCCC3)C2=O)cc1OC (stereo unspecified)	.	.	.	.	39.0	.
COc1cc(OC)c2c(c1)OC(c1ccc(OC)c(OC)c1)C(O)C2=O (stereo unspecified)	.	.	.	.	.	/
COc1ccc(S(=O)(=O)c2ccc(OCC3CO3)cc2)cc1 (stereo unspecified)	.	.	.	.	.	/
CC1OC(Nc2cccc3ccccc23)C(O)C(O)C1O (stereo unspecified)	.	.	.	.	49.0	.
Cc1ccc(N(Cc2cc(=O)[nH]c3ccccc23)C(=O)CCl)c(C)c1	.	.	.	.	64.2	74.7	GSTO1 recomb ABPP=.
COc1ccc(CC2=CC(=O)c3ccccc3C2=O)cc1	.	.	.	.	67	.
N#Cc1ccccc1S(=O)(=O)c1ccccc1C(=O)Nc1ccccc1	.	.	.	.	.	/
O=C(NNc1cc(Br)c(O)c(Br)c1)c1ccccc1	.	.	.	.	65	.
Cc1cc(C)c(NC(=O)CN2C(=O)NC3(CCCCC3)C2=O)c(Cl)c1	.	.	.	.	54.3	.
Cc1ccc(N2C(=O)/C(=C/c3ccco3)SC2=S)cc1	.	.	.	.	.	/
N#CC1=C(N)Oc2n[nH]c(-c3cccnc3)c2C1c1ccc([N+](=O)[O-])o1 (stereo unspecified)	.	.	.	.	42.4	.
CCCCCCC(=O)NNC(=O)CC(=O)Nc1ccccc1C(=O)O	.	.	.	.	.	/
Cc1ccc(-n2nc3ccc(N)cc3n2)cc1Cl	.	.	.	.	44	.
SMILES	PME-1 inh	Fam108B counter	pPAFAH inh	PAD4 FP inh	GSTO1 counter	GSTO1 confirm	others
O=C(O)CSc1c(-c2ccccc2)c2cc(Cl)ccc2[nH]c1=O	.	.	.	.	.	/
CC1=NN(c2ccccc2)C(=O)/C1=C\N(O)c1ccccc1	.	.	.	.	48	41
O=c1cnnc(Nc2ccc(F)cc2)[nH]1	.	.	.	.	.	/
Cc1ccc(NC(=O)C2CCN(S(=O)(=O)c3ccc4c(c3)CCCC(=O)N4)CC2)cc1N(C)C	.	.	.	.	.	/
O=[N+]([O-])c1cccc(C=Nc2cccc3ccccc23)c1O	.	.	.	.	41	.
O=c1cc(CCl)nc2sc3ccccc3n12	.	.	.	.	89.3	100.1	GSTO1 recomb ABPP=87.0
Cc1ccc(NC(=O)NNS(=O)(=O)c2ccc(Br)cc2)cc1	.	.	.	.	.	/
O=C(CSc1ncc(-c2ccccc2)n1C1CCCC1)N1CCc2ccccc21	.	.	.	.	39	.
